# Source: PubChem BioAssay (NCI)
# Where “and” joins values, the source holds several entries; their conditions need not be identical. Equal values may be shown once. The panel holds about 83,000 compounds, 20% with a hit somewhere; the sample as a whole holds those more often.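 48-hour exposure, single concentration, 96-well plates; percent growth endpoint where 0 means no net growth. Active: below 10.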 A number with no mark means an inactive call. Calls of active or inactive are those of the source.
# Tested on: MDA-MB-468 breast
# Experiment: NCI-60 one-dose screen, 48 h (100 = growth as untreated, 0 = no growth, -100 = all killed)
# Details: 10 µM unless noted
row,Structure (SMILES),growth
1,COc1cc(OC)c(S(N)(=O)=O)cc1C(=O)/C=C/c1ccccc1,-43.4% (active)
2,O=C(CN1C(=O)S/C(=C\C(Cl)=C\c2ccccc2)C1=O)NCCCn1ccnc1,-28.2% (active)
3,CCNC(=S)NN,34.9%
4,Cc1cc2nc(C(Cl)Cl)nc(-c3cccs3)n2n1,-52% (active)
5,COc1ccc(-n2[nH]c3c(cnc4ccccc43)c2=O)cc1,108% and 99.5%
6,CCNC(=O)N1CCc2cc(OC)c(OCCc3ccc(OC)cc3)cc2C1c1ccc(OC)cc1C (stereo not given),12.6%
7,CCN(CC)CC(=O)Nc1cccc(C(=O)OC(C)C)c1,115%
8,O=C(/C=C/c1ccc(F)cc1)Nc1ncc(Cc2ccc(F)cc2)s1,8.11% (active)
9,CN(CCC#N)c1ccc(/C=C(\C#N)c2cccc(C(F)(F)F)c2)cc1,23.4%
10,COc1cc(C2CC(c3cc(OC)c(OCCCOc4ccc(-n5c(/C=C/c6ccccc6)nc6ccccc6c5=O)cc4)c(OC)c3)=NO2)cc(OC)c1OC (stereo not given),104%
11,C/C(=C\c1csc(C)n1)[C@@H]1C[C@@H]2O[C@]2(C)CCC[C@H](C)[C@H](O)[C@@H](C)C(=O)C(C)(C)[C@@H](O)CC(=O)N1,22.4%
12,COc1cc2cc(NCc3cccc(Cl)c3)nc(C)c2cc1OC,46.6%
13,CC#Cc1nc(Nc2cc(C)[nH]n2)c2ccccc2n1,1.44% [100 µM] (active)
14,CCCCCCCC(=O)SCC/C=C/[C@@H]1CC(=O)NCc2nc(co2)C2=N[C@@](C)(CS2)C(=O)N[C@@H](C(C)C)C(=O)O1,-0.758% (active)
15,O=C1NC(=O)C(Cc2ccccc2)(Cc2ccccc2)N1,104%
16,O=c1c2c(O)cccc2oc2c3c(cc(O)c12)O[C@H]1OC=C[C@@H]31,30.2%
17,O=C(Nc1nc2ccc(C(=O)N3CCN(c4ccc(Cl)c(Cl)c4)CC3)cc2s1)c1ccc(NCCc2ccccc2)c([N+](=O)[O-])c1,88.6%
18,Oc1ccc(Cc2ccccc2)c2cccnc12,-21.1% (active)
19,C=CCOc1ccc2c(c1)CC=C1[C@@H]2CC[C@]2(C)C(=O)/C(=N/O)C[C@@H]12,55.7%
20,CC1(C)CC(=O)C2=C(C1)OC1=C(C(=O)CC(C)(C)C1)C2c1ccc(OCc2cn(-c3ccc(F)cc3F)nn2)cc1,103%

row,Structure (SMILES),growth
1,COc1cccc(/C(C)=N/NC(=O)CSc2nc3ccccc3c(=O)n2CCc2ccc(S(N)(=O)=O)cc2)c1,35.3%
2,Cc1nc2nc(C(F)(F)F)[nH]c2nc1C,102%
3,N#Cc1c(-c2cccs2)cc(-c2cnccn2)nc1SCC(=O)N/N=C/c1ccncc1,103%
4,CC(=O)c1cc2c(N)c(C(=O)Nc3ccccc3)sc2nc1C,24.3%
5,C/C=C/CC(C)C(O)C1C(=O)NC(CC)C(=O)N(C)CC(=O)N(C)C(CC(C)C)C(=O)NC(C(C)C)C(=O)N(C)C(CC(C)C)C(=O)NC(C)C(=O)NC(C)C(=O)N(C)C(CC(C)C)C(=O)N(C)C(CC(C)C)C(=O)N(C)C(C(C)C)C(=O)N1C (stereo not given),4.57% (active)
6,O=C1Nc2cc(-c3ccc(O)cc3)ccc2/C1=C/c1ccc[nH]1,-29.2% (active)
7,O=[N+]([O-])c1ccc(/C=C/C2(CCl)OCCO2)cc1,108%
8,COc1ccc(Cn2nc(-c3ccccc3)c3c2CCc2cnoc2-3)cc1,43.1%
9,CC1Cc2c(Cl)ncnc2N(C)c2ccc(O)cc21 (stereo not given),-6.93% (active)
10,Clc1ccc(Nc2nnc(CNc3ccccc3)c3ccccc23)cc1,-16.4% (active)
11,COc1cc2c(cc1-c1c(C)noc1C)ncc1nc(C3CCCC3)n([C@H](C)COC(F)F)c12,32.7%
12,Cc1c(Cl)cccc1NCN1C(=O)c2ccccc2C1=O,98.4%
13,COc1cc(OC)c(C2C(Cl)C(=O)N2Nc2ncnc3ccccc23)cc1OC (stereo not given),92.5%
14,Cl[C@@H]1CCO[C@H](c2cc3ccccc3c3ccccc23)C1,93.4%
15,Cc1ccc2c(c1)Nc1ccc(C)cc1C2(C)C,101%
16,NS(=O)(=O)c1ccc(CCn2c(SCC(=O)N/N=C/c3cc4ccccc4[nH]3)nc3ccccc3c2=O)cc1,60.2%
17,O=C(/C=C/Nc1ccc(S(=O)(=O)Nc2ncccn2)cc1)c1ccc(N=Cc2c(O)[nH]c3ccccc23)cc1,109%
18,COc1ccc(-c2cc(=O)c3c(OC)c4ccoc4cc3o2)cc1,101%
19,CC(C)c1ccc(NC(=O)Nc2ccc(NC(=O)c3ccccc3N)cc2)cc1,81.4%
20,CCOC(=O)Nc1cc(-c2ccc(C)c(NS(C)(=O)=O)c2)nn2c(C)nnc12,-26% (active)
